From PubChem BioAssay (NCATS)
Inconclusive results are not listed. Calls of active or inactive are those of the source. Unless noted, calls come from the whole dose curve; as a rule, active = well fitted curve in the direction sought with a large enough effect; inconclusive = small, poorly fitted or top-dose-only effect, or another doubt; inactive = no such curve, though single readings can be large; an effect the other way counts as inactive or inconclusive.

What was measured:
[1] = Viability counterscreen for antagonist of constitutive androstane receptor (CAR) against the NCATS DSHEA and TCM libraries (AID 1794837);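 note: compound exposure lasted 24 h before viability reading; 0% is about no effect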
Method in brief: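 Fluorescence from CellTiter-Fluor reports live-cell protease activity in HepG2-CYP2B6-hCAR cells treated for 24 h with substances alongside 48 uM CITCO.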

[2] = Viability counterscreen for agonist of constitutive androstane receptor (CAR) against the NCATS DSHEA and TCM libraries (AID 1794838); note: 0% is about no effect
Method in brief: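 In agonist mode, PK11195 is added at 0.75 uM final to HepG2-CYP2B6-hCAR cells dosed with test substances. Cultures incubate 24 h at 37C before a protease-based fluorogenic viability readout.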

[3] = target: Nuclear receptor subfamily 1 group I member 3 (Homo sapiens) (UniProt Q14994); assay: Primary qHTS for agonist of constitutive androstane receptor (CAR) against the NCATS DSHEA and TCM libraries (AID 1794839); note: potency is the fitted concentration of half-maximal effect
Sequence of Nuclear receptor subfamily 1 group I member 3 (Homo sapiens) (Q14994 whole entry, looked up): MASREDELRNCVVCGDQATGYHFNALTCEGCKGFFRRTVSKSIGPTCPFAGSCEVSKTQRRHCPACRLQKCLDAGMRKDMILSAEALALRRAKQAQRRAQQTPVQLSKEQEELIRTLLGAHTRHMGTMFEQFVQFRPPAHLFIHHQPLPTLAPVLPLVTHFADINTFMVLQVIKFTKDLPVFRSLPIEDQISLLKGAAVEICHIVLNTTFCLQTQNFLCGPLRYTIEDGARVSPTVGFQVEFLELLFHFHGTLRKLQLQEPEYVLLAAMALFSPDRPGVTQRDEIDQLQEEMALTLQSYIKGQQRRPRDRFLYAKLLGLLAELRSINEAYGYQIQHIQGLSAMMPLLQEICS
Method in brief: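 Cells stably carrying hCAR and a CYP2B6 reporter (HepG2 background) are seeded and allowed 5 h to adhere. Substances at multiple concentrations are added alongside 0.75 µM PK11195, and luciferase signal is measured after 24 h.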

[4] = HepG2 viability counterscreen (readout 2: ATP content) against the NCATS DSHEA and TCM libraries (AID 1794840);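 note: HepG2 cells exposed to substances for about 24 h; 0% is about no effect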
Method in brief: (§1)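 Cytotoxicity was assessed in HepG2 cells plated at 1,000 cells/well and exposed for about 24 hours to a concentration series. Protease activity and ATP content were measured sequentially in each well.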

[5] = target: Cytochrome P450 2D6 (Homo sapiens) (UniProt P10635); assay: qHTS for inhibitors of CYP2D6 against the NCATS DSHEA and TCM libraries (AID 1919972); note: % is set by controls: 0 for no effect and ±100 for the full control effect
Sequence of Cytochrome P450 2D6 (Homo sapiens) (P10635 whole entry, looked up): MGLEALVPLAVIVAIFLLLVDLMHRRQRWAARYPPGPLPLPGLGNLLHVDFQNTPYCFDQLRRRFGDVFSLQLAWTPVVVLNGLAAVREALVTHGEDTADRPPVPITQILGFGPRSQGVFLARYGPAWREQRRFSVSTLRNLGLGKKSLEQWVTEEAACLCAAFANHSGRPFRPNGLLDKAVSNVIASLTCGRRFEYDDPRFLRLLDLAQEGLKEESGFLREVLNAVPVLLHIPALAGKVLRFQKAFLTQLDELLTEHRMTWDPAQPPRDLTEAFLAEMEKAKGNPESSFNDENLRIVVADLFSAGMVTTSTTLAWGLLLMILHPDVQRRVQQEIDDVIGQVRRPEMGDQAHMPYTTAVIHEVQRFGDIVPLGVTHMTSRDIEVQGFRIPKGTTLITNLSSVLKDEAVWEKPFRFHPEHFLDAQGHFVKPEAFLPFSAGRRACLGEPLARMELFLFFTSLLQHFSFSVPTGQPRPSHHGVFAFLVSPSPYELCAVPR
Method in brief: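 qHTS, concentration–response format with most substances from 19.5 nM. CYP2D6 + pro-luciferin substrate, 15 min with compound, then 1x NADPH regen, 30–45 min RT dark. Glo detection 30 min, luminescence. Quinidine control.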

[6] = target: Cytochrome P450 2C19 (Homo sapiens) (UniProt P33261); assay: qHTS for inhibitors of CYP2C19 against the NCATS DSHEA and TCM libraries (AID 1919974);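 note: luminescence from luciferin released by CYP2C19 oxidation of a pro-luciferin substrate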; note: potency is the fitted concentration of half-maximal effect
Sequence of Cytochrome P450 2C19 (Homo sapiens) (P33261 whole entry, looked up, canonical isoform): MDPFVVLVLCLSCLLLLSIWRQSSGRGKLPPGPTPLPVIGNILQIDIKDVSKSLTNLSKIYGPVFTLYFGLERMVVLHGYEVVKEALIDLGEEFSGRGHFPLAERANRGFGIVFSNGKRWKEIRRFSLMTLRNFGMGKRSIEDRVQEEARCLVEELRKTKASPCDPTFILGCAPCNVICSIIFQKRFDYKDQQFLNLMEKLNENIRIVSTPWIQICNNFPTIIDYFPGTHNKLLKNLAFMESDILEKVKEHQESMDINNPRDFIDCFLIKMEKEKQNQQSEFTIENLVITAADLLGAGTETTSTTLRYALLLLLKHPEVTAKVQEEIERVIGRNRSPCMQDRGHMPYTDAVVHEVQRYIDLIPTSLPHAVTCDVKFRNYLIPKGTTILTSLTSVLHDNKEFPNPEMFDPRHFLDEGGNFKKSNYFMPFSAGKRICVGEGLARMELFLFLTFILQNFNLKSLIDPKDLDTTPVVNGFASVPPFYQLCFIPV
Method in brief: (§2)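 Isoform-specific enzyme and substrate levels; enzyme-free wells as background. Reaction: 1x NADPH regenerating system, 30-45 min, room temperature, shielded from light; luminescent detection reagent added, 30 min.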

[7] = KB-3-1 P-gp reporter qHTS against the NCATS DSHEA and TCM libraries (AID 1919975); note: 0% is about no effect
Method in brief: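 72 h exposure of KB-3-1 cells (DMEM, 10% FBS) to DSHEA/TCM samples, concentration-response; cell viability measured as CellTiter-Glo luminescence after 30 min at room temperature.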

[8] = target: Cytochrome P450 1A2 (Homo sapiens) (UniProt P05177); assay: qHTS for inhibitors of CYPIA2 against the NCATS DSHEA and TCM libraries (AID 1919976); note: potency is the fitted concentration of half-maximal effect
Sequence of Cytochrome P450 1A2 (Homo sapiens) (P05177 whole entry, looked up): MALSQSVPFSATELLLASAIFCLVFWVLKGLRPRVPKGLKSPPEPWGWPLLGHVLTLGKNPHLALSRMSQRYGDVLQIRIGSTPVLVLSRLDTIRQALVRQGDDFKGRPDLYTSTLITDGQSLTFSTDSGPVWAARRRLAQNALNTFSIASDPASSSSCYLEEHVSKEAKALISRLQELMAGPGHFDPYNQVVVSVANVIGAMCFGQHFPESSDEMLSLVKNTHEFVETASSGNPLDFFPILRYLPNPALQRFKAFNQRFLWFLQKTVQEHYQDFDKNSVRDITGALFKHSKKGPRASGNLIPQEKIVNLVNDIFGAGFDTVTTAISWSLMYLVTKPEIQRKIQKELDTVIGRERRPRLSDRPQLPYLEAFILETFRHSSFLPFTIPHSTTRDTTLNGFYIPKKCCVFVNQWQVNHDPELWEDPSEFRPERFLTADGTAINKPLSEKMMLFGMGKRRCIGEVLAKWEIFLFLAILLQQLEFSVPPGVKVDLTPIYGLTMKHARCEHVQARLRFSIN
Method in brief: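 Furafylline served as the plate control. Compounds met CYP1A2 and pro-luciferin substrate 15 min before NADPH regeneration solution (1x) was added; after 30-45 min at RT, P450-Glo reagent was added for 30 min and luminescence was measured.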

[9] = qHTS Counterscreen for compound interference against the NCATS DSHEA and TCM libraries (AID 1919978); details: firefly luciferase detection reagent interference, luminescence; note: % of control where 0% means no effect
Method in brief: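 Read-out is luminescence after 30 min at RT with luciferin detection reagent. Before that, compounds (19.5 nM to 39.8 uM final) sat 15 min at RT with 1 uM D-luciferin or 100 mM potassium phosphate buffer. PTC124 served as intraplate control.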

[10] = Dual reporter qHTS for agonist of Pregnane X Receptor (hPXR) against the NCATS DSHEA and TCM libraries: Fluorescence readout (AID 1920058); note: 0% is about no effect
Method in brief: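 In this qHTS counter-read, reporter-bearing HepG2 cells in charcoal-stripped serum received substances for approximately 24 h before viability was assessed fluorometrically with CellTiter-Fluor.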

[11] = target: Nuclear receptor subfamily 1 group I member 2 (Homo sapiens) (UniProt O75469); assay: Dual reporter qHTS for agonist of Pregnane X Receptor (hPXR) against the NCATS DSHEA and TCM libraries: Luminescence readout (AID 1920059); note: 0% is about no effect
Sequence of Nuclear receptor subfamily 1 group I member 2 (Homo sapiens) (O75469 whole entry, looked up): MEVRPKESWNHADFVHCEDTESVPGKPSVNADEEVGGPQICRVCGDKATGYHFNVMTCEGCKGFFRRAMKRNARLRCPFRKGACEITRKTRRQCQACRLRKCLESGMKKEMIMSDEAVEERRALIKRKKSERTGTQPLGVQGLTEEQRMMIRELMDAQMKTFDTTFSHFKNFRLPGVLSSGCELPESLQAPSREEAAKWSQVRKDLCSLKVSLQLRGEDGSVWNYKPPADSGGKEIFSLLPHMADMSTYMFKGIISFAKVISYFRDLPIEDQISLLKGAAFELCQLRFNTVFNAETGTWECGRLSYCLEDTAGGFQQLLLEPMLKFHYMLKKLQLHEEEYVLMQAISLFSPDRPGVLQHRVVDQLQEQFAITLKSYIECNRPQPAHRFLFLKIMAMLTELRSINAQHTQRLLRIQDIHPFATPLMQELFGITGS
Method in brief: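 hPXR-Luc HepG2 cells, 2000/well in 5% charcoal-stripped FBS medium, attached 5 h, then exposed 24 h at 37C to compounds. Viability by CellTiter-Fluor, then luciferase luminescence with ONE-Glo.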

[12] = target: Nuclear receptor subfamily 1 group I member 2 (Homo sapiens) (UniProt O75469); assay: Dual reporter qHTS for antagonist of Pregnane X Receptor (hPXR) against the NCATS DSHEA and TCM libraries: Luminescence Readout (AID 1920060); note: 0% is about no effect
Method in brief: (§3)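 Rifampicin-stimulated (2 uM final) hPXR-luciferase HepG2 cells were treated for 24 h with DSNP/TCM substances. Viability came from CellTiter-Fluor fluorescence, reporter activity from ONE-Glo luminescence.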

[13] = target: Cytochrome P450 3A4 (Homo sapiens) (UniProt P08684); assay: qHTS for inhibitors of CYP3A4 against the NCATS DSHEA and TCM libraries (AID 1919971);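 note: % is set by controls: 0 for no effect and ±100 for the full control effect; inhibition lowers luminescence from luciferin made by CYP3A4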
Sequence of Cytochrome P450 3A4 (Homo sapiens) (P08684 whole entry, looked up): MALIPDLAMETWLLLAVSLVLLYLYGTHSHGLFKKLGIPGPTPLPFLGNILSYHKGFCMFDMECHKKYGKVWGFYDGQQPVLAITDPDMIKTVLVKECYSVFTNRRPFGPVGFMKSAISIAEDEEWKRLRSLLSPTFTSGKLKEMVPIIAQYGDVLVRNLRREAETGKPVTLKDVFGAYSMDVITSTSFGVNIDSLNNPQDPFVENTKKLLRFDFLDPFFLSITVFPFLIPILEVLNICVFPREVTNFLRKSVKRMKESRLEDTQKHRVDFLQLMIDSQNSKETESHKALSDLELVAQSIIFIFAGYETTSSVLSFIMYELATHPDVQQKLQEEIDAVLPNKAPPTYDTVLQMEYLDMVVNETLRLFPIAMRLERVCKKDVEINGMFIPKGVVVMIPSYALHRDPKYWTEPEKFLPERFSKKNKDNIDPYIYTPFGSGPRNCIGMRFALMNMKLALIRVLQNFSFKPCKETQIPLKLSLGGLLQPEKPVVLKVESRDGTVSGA
Method in brief: as §2

[14] = target: Cytochrome P450 2C9 (Homo sapiens) (UniProt P11712); assay: qHTS for inhibitors of CYP2C9 against the NCATS DSHEA and TCM libraries (AID 1919973); note: potency is the fitted concentration of half-maximal effect
Sequence of Cytochrome P450 2C9 (Homo sapiens) (P11712 whole entry, looked up): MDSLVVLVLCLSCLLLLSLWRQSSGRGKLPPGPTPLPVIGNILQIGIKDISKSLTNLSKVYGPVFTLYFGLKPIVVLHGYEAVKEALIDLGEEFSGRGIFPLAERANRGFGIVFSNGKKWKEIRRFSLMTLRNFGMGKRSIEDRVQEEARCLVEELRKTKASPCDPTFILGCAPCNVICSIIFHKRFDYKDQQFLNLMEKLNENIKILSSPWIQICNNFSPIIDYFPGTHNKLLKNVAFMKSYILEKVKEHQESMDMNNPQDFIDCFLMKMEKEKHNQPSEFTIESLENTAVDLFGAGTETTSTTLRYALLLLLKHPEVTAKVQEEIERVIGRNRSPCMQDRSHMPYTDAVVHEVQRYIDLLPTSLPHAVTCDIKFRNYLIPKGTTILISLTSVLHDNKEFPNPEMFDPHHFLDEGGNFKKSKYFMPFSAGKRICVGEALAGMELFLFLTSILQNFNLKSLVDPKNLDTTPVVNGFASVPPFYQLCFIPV
Method in brief: as §2

[15] = Dual reporter qHTS for antagonist of Pregnane X Receptor (hPXR) against the NCATS DSHEA and TCM libraries: Fluorescence Readout (AID 1920061); note: 0% is about no effect
Method in brief: as §3

[16] = target: Glutathione peroxidase 1 (Homo sapiens) (UniProt P07203); assay: Primary qHTS Assay for Inhibitors of Recombinant Selenoprotein Glutathione Peroxidase 1 (GPX1) (AID 1845191); note: nearly all actives have a fitted effect of over 65% in size
Sequence of Glutathione peroxidase 1 (Homo sapiens) (P07203 whole entry, looked up): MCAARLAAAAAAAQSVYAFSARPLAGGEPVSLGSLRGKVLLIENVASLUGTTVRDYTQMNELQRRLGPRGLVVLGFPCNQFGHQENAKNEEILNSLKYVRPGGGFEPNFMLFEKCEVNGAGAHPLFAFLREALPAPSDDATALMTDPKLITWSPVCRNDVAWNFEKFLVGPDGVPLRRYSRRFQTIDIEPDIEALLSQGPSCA
Method in brief: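 GR-coupled readout: NADPH consumption tracked by fluorescence, ex 340/em 450 nm, at t=0 and after 15 min at RT. Final mix 10 nM GPX1, 1 mM GSH, 0.5 mM CHP, 0.5 mM NADPH, 100 nM GR, 0.01% BSA, following 30 min enzyme–compound preincubation.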

[17] = target: Phospholipid hydroperoxide glutathione peroxidase GPX4 (Homo sapiens) (UniProt P36969); assay: Primary qHTS Assay for Inhibitors of Recombinant Selenoprotein Glutathione Peroxidase 4 (GPX4) (AID 1845192); note: potency is the fitted concentration of half-maximal effect; nearly all actives have a fitted effect of over 65% in size
Sequence of Phospholipid hydroperoxide glutathione peroxidase GPX4 (Homo sapiens) (P36969 whole entry, looked up): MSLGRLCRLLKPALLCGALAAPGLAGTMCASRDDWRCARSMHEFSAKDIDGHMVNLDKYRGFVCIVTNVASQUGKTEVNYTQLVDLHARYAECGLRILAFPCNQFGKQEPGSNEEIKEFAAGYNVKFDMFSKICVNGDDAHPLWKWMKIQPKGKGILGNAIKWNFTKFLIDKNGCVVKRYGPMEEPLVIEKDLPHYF
Method in brief: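 Steps: GPX4 plus compound, 30 min RT; add GR/GSH/NADPH master mix; start with cumene hydroperoxide; read 340/450 nm fluorescence at 0 and 15 min. Finals were 200 nM GPX4, 1 mM GSH, 0.5 mM CHP, 0.5 mM NADPH, 100 nM GR.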

[18] = HepG2 viability counterscreen (readout 1: protease activity) against the NCATS DSHEA and TCM libraries (AID 1794841);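 note: cells exposed to compounds for about 24 h before the protease read; 0% is about no effect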
Method in brief: as §1

[19] = target: Lysosomal acid glucosylceramidase (Homo sapiens) (UniProt P04062); assay: Glucocerebrosidase-p2 (AID 348; in the data active = potency below about 10 µM; note: potency is the fitted concentration of half-maximal effect); details: purified GBA, blue fluorogenic substrate, 40 min
Method in brief: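 Normal human glucocerebrosidase (0.2 nM) with blue fluorogenic substrate (80 uM final) in citrate/phosphate pH 5.9 with 10mM sodium taurocholate, 0.01% tween-20; 40 min RT, NaOH/glycine stop; fluorescence Ex 365/Em 440; AC50 from a titration from 0.6 nM upwards.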

[20] = AP1 Signaling Pathway (AID 357; active = well fitted curve in either direction with a large enough effect, not every such curve was filed as active;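 note: ME-180 reporter cells stimulated with EGF at its EC50 level; % is set by controls: 0 for no effect and ±100 for the full control effect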); details: ME-180 (cervical carcinoma) AP-1-bla reporter, EGF-induced, beta-lactamase ratio, 5 h; at 7.69 µM (top of the series) unless noted
Method in brief: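 Modulation of EGF-driven AP-1 transcription was assessed with a beta-lactamase reporter in ME-180 cells. Compound and EC50 EGF were co-incubated 5 hours at 37 °C before 2.5-hour CCF4 loading at room temperature and dual-emission reading.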

[21] = target: Cytochrome P450 1A2 (Homo sapiens) (UniProt P05177); assay: p450-cyp1a2 (AID 410; calls by dose curve; note: potency is the fitted concentration of half-maximal effect)
Method in brief: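 Read-out is luminescence from luciferin produced by CYP1A2 demethylation of Luciferin-ME (100uM, at Km). Detection reagent stopped the 60 min NADPH-dependent reaction; signals were normalized to 57 uM furafylline.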

[22] = Stat Signaling Pathway (AID 446; active = well fitted curve in either direction with a large enough effect, not every such curve was filed as active;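 note: ME-180 cervical cancer cells given 40 pM IL-6 alongside compound; SIE-controlled beta-lactamase reporter measured as 460/530 nm FRET emission ratio; % is set by controls: 0 for no effect and ±100 for the full control effect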)
Method in brief: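 Overnight-plated ME-180 cells bearing a STAT Inducible Element beta-lactamase reporter; 5 h co-exposure to compound and 40 pM IL-6; values normalized to 300 pM IL-6 and 125 nM JAK inhibitor controls.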

[23] = target: Glucocorticoid receptor (Homo sapiens) (UniProt P04150); assay: GR-GFP Redistribution (AID 450;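 active = compounds whose dose series gives a full or clear partial fitted curve of increased nuclear translocation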; note: potency is the fitted concentration of half-maximal effect); details: U2OS GR-GFP nuclear translocation, laser cytometry, 2 h
Sequence of Glucocorticoid receptor (Homo sapiens) (P04150 whole entry, looked up, the tested form may be a part): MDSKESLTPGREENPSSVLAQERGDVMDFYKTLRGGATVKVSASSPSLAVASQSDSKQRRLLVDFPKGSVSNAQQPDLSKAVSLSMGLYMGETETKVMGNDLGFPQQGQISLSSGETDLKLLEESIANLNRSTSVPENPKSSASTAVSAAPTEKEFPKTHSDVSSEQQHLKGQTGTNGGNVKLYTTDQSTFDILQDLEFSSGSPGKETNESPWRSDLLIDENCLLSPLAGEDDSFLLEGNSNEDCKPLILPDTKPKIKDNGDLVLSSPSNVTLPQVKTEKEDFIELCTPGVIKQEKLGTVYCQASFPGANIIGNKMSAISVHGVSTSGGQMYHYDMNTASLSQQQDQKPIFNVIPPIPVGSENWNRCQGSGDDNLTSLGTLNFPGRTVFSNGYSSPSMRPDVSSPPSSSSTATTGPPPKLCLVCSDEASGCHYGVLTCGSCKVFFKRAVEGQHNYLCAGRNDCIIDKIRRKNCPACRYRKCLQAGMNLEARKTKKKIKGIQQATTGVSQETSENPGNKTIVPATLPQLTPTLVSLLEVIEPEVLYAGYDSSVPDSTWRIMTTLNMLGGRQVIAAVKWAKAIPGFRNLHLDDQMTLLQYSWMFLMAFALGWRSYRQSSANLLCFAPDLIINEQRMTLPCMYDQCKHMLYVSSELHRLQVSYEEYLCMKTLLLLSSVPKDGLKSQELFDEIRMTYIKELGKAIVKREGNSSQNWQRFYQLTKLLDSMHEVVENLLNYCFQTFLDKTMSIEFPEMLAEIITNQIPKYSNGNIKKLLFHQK

[24] = target: Glucocorticoid receptor (Homo sapiens) (UniProt P04150); assay: GR-EFC Redistribution (AID 451; calls by dose curve; note: potency is the fitted concentration of half-maximal effect); details: CHO-K1 GR-EFC translocation, beta-gal luminescence, 2 h
Method in brief: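 CHO-K1 cells expressing nuclear EA and GR-ED fragments of b-gal; compounds titrated up to 46 uM final, 2 h at 37 C. GR nuclear translocation read as complemented b-gal luminescence after 1 h RT detection.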

[25] = target: Mitogen-activated protein kinase 10 (Mus musculus) (UniProt Q61831); assay: JNK3 AlphaScreen Assay (AID 530; active = well fitted curve in either direction with a large enough effect, not every such curve was filed as active;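 note: kinase came from lysate of stimulated human HepG2 cells; signal reports phosphorylation of biotinylated GST-cJun 1-79 at Ser73 with 10 µM ATP; % is set by controls: 0 for no effect and ±100 for the full control effect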)
Method in brief: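 HepG2 lysate (IL-1b/TNFa pre-activated) + biotin-GST-cJun 1-79 + anti-pSer73 cJun; cpd titration, 15 min RT; ATP 10 uM start; Tris pH 7.6, MgCl2, DTT, vanadate; beads in EDTA buffer; AlphaScreen.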

[26] = target: Cytochrome P450 3A4 (Homo sapiens) (UniProt P08684); assay: qHTS Assay for Activators of Cytochrome P450 3A4 (AID 885); note: nearly all actives have a fitted effect of over 65% in size
Method in brief: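 Using 20nM recombinant human CYP3A4 in potassium phosphate (200mM), substrate Luciferin-PPXE at 25uM, luminescent luciferin detection followed a 60-min RT NADPH reaction; data scaled to 57 uM ketoconazole.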

[27] = target: Cytochrome P450 2D6 (Homo sapiens) (UniProt P10635); assay: qHTS Assay for Inhibitors and Substrates of Cytochrome P450 2D6 (AID 891); note: potency is the fitted concentration of half-maximal effect; nearly all actives have a fitted effect of over 60% in size
Method in brief: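 Luminescent read-out of luciferin formed by 5 nM human CYP2D6 demethylating 30 uM Luciferin-ME EGE (Km level) over 60 min at room temperature after NADPH regeneration addition. Data normalized to full inhibition by 1.43 uM quinidine.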

[28] = target: Cytochrome P450 2C19 (Homo sapiens) (UniProt P33261); assay: qHTS Assay for Inhibitors and Substrates of Cytochrome P450 2C19 (AID 899); note: potency is the fitted concentration of half-maximal effect; nearly all actives have a fitted effect of over 60% in size
Method in brief: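 Luminescent read-out of luciferin formed from Luciferin-H EGE (10uM, equal to KM). Enzyme 5nM in 50mM KPO4; compound added, 10 min at 37C, then NADPH regenerating system for 60 min at 37C. Full inhibition defined by 57uM ketoconazole.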

[29] = target: Dual specificity protein kinase CLK4 (Homo sapiens) (UniProt Q9HAZ1); assay: qHTS Assay for Inhibitors of CDC-like Kinase 4 (ADP-FP Assay) (AID 1795);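 note: recombinant human CLK4 phosphorylating RS repeat peptide at 1 µM ATP; % is set by controls: 0 for no effect and ±100 for the full control effect; nearly all actives have a fitted effect of over 60% in size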
Sequence of Dual specificity protein kinase CLK4 (Homo sapiens) (Q9HAZ1 whole entry, looked up): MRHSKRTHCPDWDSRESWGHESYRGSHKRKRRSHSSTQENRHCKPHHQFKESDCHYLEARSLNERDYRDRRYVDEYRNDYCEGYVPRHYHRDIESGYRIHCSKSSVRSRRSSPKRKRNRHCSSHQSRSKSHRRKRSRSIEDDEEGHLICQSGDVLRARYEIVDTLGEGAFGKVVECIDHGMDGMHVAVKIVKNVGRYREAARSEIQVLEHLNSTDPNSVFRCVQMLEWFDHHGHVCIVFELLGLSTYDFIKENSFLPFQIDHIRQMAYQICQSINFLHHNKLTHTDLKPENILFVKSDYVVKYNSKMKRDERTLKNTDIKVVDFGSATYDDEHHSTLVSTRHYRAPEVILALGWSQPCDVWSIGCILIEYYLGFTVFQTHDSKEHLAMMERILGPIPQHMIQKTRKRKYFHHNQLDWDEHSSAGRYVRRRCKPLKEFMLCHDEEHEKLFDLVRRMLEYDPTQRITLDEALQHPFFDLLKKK
Method in brief: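 Inhibition of ADP formation by 6.25 nM Clk4 is measured using 1 uM ATP and 100 uM RS repeat peptide over one hour. Produced ADP displaces a fluorescent tracer from antibody, lowering polarization.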

[30] = target: Ubiquitin carboxyl-terminal hydrolase 1 (Homo sapiens) (UniProt O94782); assay: Inhibitors of USP1/UAF1: Pilot qHTS (AID 504865);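 note: rhodamine fluorescence freed from ubiquitin-rhodamine substrate followed over time; top concentration of the series differs between compounds; % is set by controls: 0 for no effect and ±100 for the full control effect; nearly all actives have a fitted effect of over 35% in size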
Method in brief: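 Kinetic fluorescence assay: 1nM USP1/UAF1, 15 min compound preincubation, then 150nM Ub-Rho; 480/540 nm.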

C=C1CC/C=C(/C)CC[C@@H]2[C@@H]1CC2(C)C
active: Potency [3] 7.08 µM | Potency [6] 3.55 µM | Potency [8] 3.55 µM
inactive: outcome [1] | outcome [2] | outcome [4] | Potency [5] | outcome [7] | max response [9] 1.11% | outcome [10] | Potency [11] | outcome [12]

CC(C)=CCC[C@](C)(O[C@@H]1O[C@H](CO)[C@@H](O)[C@H](O)[C@H]1O)[C@H]1CC[C@]2(C)[C@@H]1[C@H](O)C[C@@H]1[C@@]3(C)CC[C@H](O)C(C)(C)[C@@H]3[C@@H](O[C@@H]3O[C@H](CO)[C@@H](O)[C@H](O)[C@H]3O)C[C@]12C
inactive: outcome [1] | outcome [2] | outcome [4] | Potency [13] | Potency [5] | Potency [14] | Potency [6] | outcome [7] | Potency [8] | max response [9] 2.82% | outcome [10] | Potency [11] | outcome [12] | outcome [15]

CCCCCC(=O)O
inactive: outcome [4] | Potency [13] | Potency [5] | outcome [7] | Potency [8] | max response [9] -1.64% | outcome [10] | Potency [11] | outcome [12]

CCCCCCCC/C=C/CCCCCCCC(=O)O
inactive: outcome [4] | Potency [16] | Potency [5] | outcome [7] | max response [9] -3.39% | outcome [10] | Potency [11] | outcome [12] | outcome [15]
active: Potency [17] 11.2 µM | Potency [14] 14.1 µM | Potency [6] 3.55 µM

Oc1cc(O)c2c(c1)O[C@@H](c1cc(O)c(O)c(O)c1)[C@H](O)C2
inactive: outcome [1] | outcome [2] | outcome [4] | outcome [18] | Potency [13] | Potency [5] | outcome [7] | max response [9] -5.21% | outcome [10] | outcome [12]
active: Potency [8] 3.55 µM

Cc1nc2cnc(N3CCN(C)CC3)nc2n(CCc2ccccc2)c1=O
active: Potency [21] 10 µM | Potency [27] 2.51 µM | Potency [28] 5.01 µM
inactive: Potency [19] > 11.4 µM | activity change, negative = inhibition [20] 0.08% | outcome [22] | Potency [23] > 9.22 µM | Potency [24] > 46 µM | Potency [25] | outcome [26] | Potency [29] | Potency [30]

CC1(C)CC[C@]2(C(=O)O)CC[C@]3(C)C(=CCC4[C@@]5(C)CC[C@@H](O)C(C)(C)C5CC[C@]43C)C2C1 (stereo partly specified)
inactive: outcome [1] | outcome [2] | Potency [3] | outcome [4] | Potency [5] | outcome [7] | Potency [8] | max response [9] -3.58% | outcome [10] | Potency [11] | outcome [12]
